HCV inhibitor – inhibitors of hepatitis C virus infection | Huh7.5.1 HCVcc-Cre infection, luciferase reporter, 44 h | Potency, µM (series often up to 41.8 µM), hits mostly inhibitors | 340,000 compounds, 3.4% hits
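Compounds are dispensed onto cells plated 4 h earlier at 1,000 per well, with HCVcc-Cre virus (about 0.5 moi) added next. Following 44 h of culture, luminescent signal is measured for 15 sec after 15 min with substrate at room temperature.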
VACV mCherry inh – inhibitors of vaccinia virus infection (mCherry reporter signal); Vaccinia virus mCherry reporter infection, fluorescence; Potency, µM (top dose mostly 36.5 µM), most hits filed as inhibitors; 310,000 compounds, 0.63% hits; calls by dose curve; tested in A549 cells; also: nearly all actives have a fitted effect of over 35% in size
VACV Venus inh – vaccinia inhibition (Venus reporter) | 330,000 compounds, 0.46% hits | Potency, µM (titrated, usually from 36.5 µM), most hits filed as inhibitors | Vaccinia virus Venus reporter expression, fluorescence; calls by dose curve; tested in A549 cells; also: nearly all actives have a fitted effect of over 30% in size
FBPA Giardia inh – inhibitors of Giardia lamblia fructose-1,6-bisphosphate aldolase | 290,000 compounds, 0.71% hits | AID 2451 | Potency, µM (top dose mostly 59.6 µM), actives largely listed as inhibitors | purified Giardia FBPA | A8B2U2; also: nearly all actives have a fitted effect of over 55% in size
Target sequence (A8B2U2 whole entry, looked up): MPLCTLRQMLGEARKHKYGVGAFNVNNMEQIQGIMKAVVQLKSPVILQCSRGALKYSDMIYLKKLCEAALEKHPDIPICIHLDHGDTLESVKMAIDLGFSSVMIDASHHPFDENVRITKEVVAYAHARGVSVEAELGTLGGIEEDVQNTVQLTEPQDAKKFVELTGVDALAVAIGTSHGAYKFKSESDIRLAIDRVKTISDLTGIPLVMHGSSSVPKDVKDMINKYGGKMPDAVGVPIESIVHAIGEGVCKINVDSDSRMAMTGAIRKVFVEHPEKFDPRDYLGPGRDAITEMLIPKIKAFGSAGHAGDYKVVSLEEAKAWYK
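40 nM FBPA preincubated 10 min at RT with compound (up to 57.5 uM final), then substrate plus GAPDH/TPI/NAD/arsenate coupling and diaphorase/resazurin added. Fluorescence read after 20 min at RT, 525/598 nm.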
FMDV inh – blocks foot and mouth disease virus; FMDV antiviral cell-based qHTS; Potency, µM (doses to about 57.9 µM), usual class: inhibitors; 410,000 compounds, 1.2% hits; calls by dose curve; tested in HEK293T cells; also: read-out not given here; nearly all actives have a fitted effect of over 45% in size
HCMV antiviral – inhibitors of human cytomegalovirus | HFF cells, HCMV-luciferase reporter, 72 h; hits give low values | activity change, negative = inhibition, % at 57.5 µM | 410,000 compounds, 4.5% hits; in the data active = activity change below about -60%; inconclusive = no clear call, values can overlap the other calls; inactive = above about -39%
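Two compound doses tested in HFFs infected with HCMV-luciferase, MOI 1 PFU/cell, 72 h at 37C. Lysate luminescence read with OneGlo; data normalized against buffer-only and 10uM Salinomycin inhibitor controls.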
A number is an active result; n = inactive; u = inconclusive; x = no result shown. Rows were chosen to be rich in hits. Some 7.5% of all compounds tested hit in one or more screens of this group. Unless noted, calls follow the shape of the dose curve; as a rule, active = well fitted curve in the direction sought with a large enough effect; inconclusive = small, poorly fitted or top-dose-only effect, or another doubt; inactive = no such curve, though single readings can be large; an effect the other way counts as inactive or inconclusive.

SMILES	HCV inhibitor	VACV mCherry inh	VACV Venus inh	FBPA Giardia inh	FMDV inh	HCMV antiviral
O=C(C1CCC1)N1CCc2cc(S(=O)(=O)Nc3ccc4c(c3)OCCO4)ccc21	u	n	u	n	n	-82
COc1ccccc1NC(=O)c1ccc2oc(=O)c(S(=O)(=O)c3ccccc3)cc2c1	x	n	n	x	28µM	n
COc1ccc(S(=O)(=O)N(CC(=O)NCc2ccccc2)c2ccc(C)cc2)cc1OC	x	n	n	x	17.8µM	-105.0
O=C(Nc1ccccc1C(=O)Nc1ccc2c(c1)OCO2)c1ccco1	12.6µM	u	n	x	n	n
O=S(=O)(c1ccc(F)cc1)N(CCO)CC(O)Cn1c2ccccc2c2ccccc21 (stereo not given)	n	n	n	n	n	n
CCCCNC(=O)c1nn2c(C(F)(F)F)cc(-c3ccccc3)nc2c1Br	u	n	n	n	n	n

Bioassay records deposited in PubChem BioAssay by National Center for Advancing Translational Sciences (NCATS).
